Test [1] can be described thus: NCI Yeast Anticancer Drug Screen. Data for the rad50 strain (AID 155).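 Also: 0% = growth of vehicle-only cultures of the same strain.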 To be noted: S. cerevisiae rad50 strain growth inhibition; at 50.0 µM; hits give high values. The gist of the method:
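Yeast carrying a defined DNA repair defect were exposed to test compounds, and growth was compared with vehicle-treated controls to give percent inhibition.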

Test [2] is described as follows: NCI Yeast Anticancer Drug Screen. Data for the mec2-1 strain (AID 157). To be noted: S. cerevisiae mec2-1 strain, at 50.0 µM, hits give high values. An outline of the steps: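 Using mec2-1 yeast: add compound, measure growth, express inhibition versus vehicle-treated cultures.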
Test [3] can be described thus: NCI Yeast Anticancer Drug Screen. Data for the sgs1 mgt1 strain (AID 161).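 Also: 0% = growth of cultures given vehicle only.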 To be noted: S. cerevisiae sgs1 mgt1 strain, at 50.0 µM, hits give high values. The gist of the method: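 Growth of a repair-deficient yeast mutant was monitored after compound treatment and expressed as inhibition relative to vehicle-treated cultures.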
The nature of test [4]: NCI Yeast Anticancer Drug Screen. Data for the cln2 rad14 strain (AID 165).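 Also: 0% = growth equal to vehicle treated cultures.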 The following applies: S. cerevisiae cln2 rad14 strain, at 50.0 µM, hits give high values. The gist of the method:
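Yeast strain cln2 rad14, bearing defects in cell cycle control and DNA repair, serves as the test system; values reflect growth inhibition compared with vehicle.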

Test [5] can be described thus: NCI Yeast Anticancer Drug Screen. Data for the bub3 strain (AID 167). The following applies: S. cerevisiae bub3 mutant strain, at 50.0 µM, hits give high values. The gist of the method:
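Compounds were applied to a genetically altered yeast strain carrying a cell-cycle control defect. Growth inhibition was scored against vehicle-treated controls.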

Test [6] is described as follows: NCI Yeast Anticancer Drug Screen. Data for the mlh1 rad18 strain (AID 175). To be noted: S. cerevisiae mlh1 rad18 strain growth inhibition; at 50.0 µM; hits give high values. An outline of the steps: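 Steps: expose repair-defective yeast to compound; measure growth; express inhibition against vehicle-treated controls.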

Molecules are shown by their SMILES. Compounds without any hit were thinned out: in the full panel of roughly 79,000, 15% have a hit. Values without a mark were called inactive. Calls of active or inactive are those of the source. Rule as the data show it: active = growth inhibition above about 70%; inactive = the rest.

As to `CCC(c1ccc(O)cc1)c1cc2c(cc1OCCO)OCO2` (stereo not given), the growth inhibition is -15.7% in test [1]; -9.25% in test [2]; -5.7% in test [3]; -11.2% in test [4]; -7.9% in test [5]; -5.3% in test [6].

Regarding `c1ccc(CNn2nnc3ccccc32)cc1`, the growth inhibition in test [1] was 16.6%; in test [2], -14.4%; in test [3], 7.25%; in test [4], 3.15%; in test [5] it was -2.95%; in test [6], 21.9%.

Turning to `CS(=O)(=O)OCCC(O)COS(C)(=O)=O` (stereo not given), the growth inhibition in test [1] was -7.55%; in test [2] it was -7.25%; in test [3], 9.45%; in test [4] it was -55%; in test [5] it was -12.5%; in test [6], 4.1%.

As to `N#Cc1cc2c(cc1C#N)SCCSCCCSCCS2`, the growth inhibition in test [1] was 1.2%; in test [2], 5%; in test [3], 1.05%; in test [4] it was 22.4%; in test [5], 6%; in test [6], -24.8%.

Take `CC(O)(C#Cc1ccccc1)c1nc2ccccc2s1` (stereo not given): the growth inhibition in test [1] is 1.2%; in test [2] it was -5%; in test [3], -4.95%; in test [4], -7.65%; in test [5], 17.2%; in test [6], 4.35%.

Consider `S=C(Cc1cccc2ccccc12)N1CCN(c2ccc(Cl)cc2)CC1`, for which the growth inhibition in test [1] was -17%; in test [2] it was -2.3%; in test [3], -16%; in test [4] it was -7.9%; in test [5] it was -9.95%; in test [6], -0.55%.

On to `COC(=O)c1cc(C(=O)OC)c(C/C(=N/NC(=O)C[N+](C)(C)C)C(=O)Nc2cccc(C(F)(F)F)c2)nc1C/C(=N/NC(=O)C[N+](C)(C)C)C(=O)Nc1cccc(C(F)(F)F)c1`, for which the growth inhibition in test [1] was -14.5%; in test [2], -1.45%; in test [3], -11.6%; in test [4] it was 17.1%; in test [5], 11.4%; in test [6], -2.3%.

Take `CCC(O)(c1ccccc1)c1ccccc1`: the growth inhibition was 1.7% in test [1]; 3.5% in test [2]; -5.65% in test [3]; 4.15% in test [4]; -19.8% in test [5]; -4.8% in test [6].

For the molecule `CN(C)C1Cc2ccccc2C1OC(=O)c1ccccc1` (stereo not given), the growth inhibition was 27% in test [1]; 20.2% in test [2]; 11% in test [3]; 22.1% in test [4]; 14.6% in test [5]; 37.1% in test [6].

Take `Nc1ccc2c(c1)C1C(C3C2C2(Cl)C(Cl)=C(Cl)C3(Cl)C2(Cl)Cl)C2(Cl)C(Cl)=C(Cl)C1(Cl)C2(Cl)Cl` (stereo not given): the growth inhibition is 33.6% in test [1]; 24.9% in test [2]; 21.9% in test [3]; 24.1% in test [4]; 50.1% in test [5]; 39.5% in test [6].

Take `CC1OC(C)(CCc2ccccc2)OC1C` (stereo not given): the growth inhibition is 0.4% in test [1]; -46.8% in test [2]; 11.7% in test [3]; -12.2% in test [4]; -21.6% in test [5]; -8% in test [6].

Regarding `CCNC1=C(OC)C(=O)C(NCC)=C(OC)C1=O`, the growth inhibition is -6.2% in test [1]; 7.25% in test [2]; 2.6% in test [3]; -33.6% in test [4]; 5.3% in test [5]; -5.8% in test [6].

For `O=C(O)CCCC#CCCCC(=O)O`, the growth inhibition in test [1] is 10.4%; in test [2], 4.5%; in test [3], 2%; in test [4], 17.3%; in test [5], 25.8%; in test [6], -13.7%.

Regarding `Cn1c2c(F)cccc2c(=O)c2c(O)cc3c(c21)C=CC(C)(C)O3`, the growth inhibition was -24.6% in test [1]; -22.2% in test [2]; -27.4% in test [3]; -17.9% in test [4]; -18.6% in test [5]; -19.7% in test [6].

With `CCOC(=O)C(CO)NC(=O)C[NH-].CCOC(=O)C(CO)NC(=O)C[NH-].[Cl][Pt+2][Cl]` (stereo not given), the growth inhibition was -12.5% in test [1]; -8.55% in test [2]; -17.4% in test [3]; -34.4% in test [4]; -3.5% in test [5]; 12.2% in test [6].

With `CCCCOC(=O)/C(=C\c1ccc(OC(C)=O)c(OC)c1)NC(=O)c1ccccc1`, the growth inhibition in test [1] is 4.7%; in test [2], 7.6%; in test [3], -1.5%; in test [4], -10.3%; in test [5], 14.9%; in test [6], -6.35%.

For `Clc1ccc(Cl)c(N=Nc2cc3c4c(c2)CCN4CCC3)c1`, the growth inhibition in test [1] is -34%; in test [2], -35.1%; in test [3], -15.2%; in test [4], -16.3%; in test [5], -10.8%; in test [6], -18.8%.

Consider `c1ccc2cc(CNCCCCNCCCNCc3ccc4ccccc4c3)ccc2c1`, for which the growth inhibition in test [1] was 63.8%; in test [2], 38.6%; in test [3] it was 62.3%; in test [4], 46.2%; in test [5], 85% (active); in test [6], 76.3% (active).

Consider `CC(C)CCc1ccccc1O`, for which the growth inhibition in test [1] was -14.7%; in test [2], -21.1%; in test [3], -28.6%; in test [4], -19.9%; in test [5] it was 0.1%; in test [6], -14.5%.

In the case of `O=Cc1cccs1`, the growth inhibition was 23% in test [1]; -2% in test [2]; 7.85% in test [3]; -14.6% in test [4]; 8.3% in test [5]; 33.9% in test [6].

(Values after PubChem BioAssay (NCI).)
